Screen size: about 5,500 compounds; about 2,000 (36%) were called active. Roughly 18% stayed inconclusive and do not appear here. Cut-off read from the data, not from the text of the source: active = normalized growth mostly below about 0.91 (no sharp cut-off); inconclusive = no clear call, values can overlap the other calls; inactive = mostly above about 0.92. Some of the results follow.
Assay: chemical genetic growth profiling, strain panel (AID 1159580);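 note: tested at 20 µM; growth read once vehicle control cultures reached saturation at 30 °C; 1 = growth at the plate median or of vehicle wells; lower values mean less growth of the strain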
Conditions: growth OD
[1] = S. cerevisiae deletion strains, locus YAL013W, strain DEP1, stronger effect = lower value
[2] = S. cerevisiae deletion strains, locus YBR229C, strain ROT2, stronger effect = lower value
[3] = S. cerevisiae deletion strains, locus YDL101C, strain DUN1, stronger effect = lower value
[4] = S. cerevisiae deletion strains, locus YDR150W, strain NUM1, stronger effect = lower value
[5] = S. cerevisiae deletion strains, locus YEL061C, strain CIN8, stronger effect = lower value
[6] = S. cerevisiae deletion strains, locus YGR078C, strain PAC10, stronger effect = lower value
[7] = S. cerevisiae deletion strains, locus YHR030C, strain SLT2, stronger effect = lower value
[8] = S. cerevisiae deletion strains, locus YHR087W, strain rtc3, stronger effect = lower value
[9] = S. cerevisiae deletion strains, locus YJR043C, strain POL32, stronger effect = lower value
[10] = S. cerevisiae deletion strains, locus YJR075W, strain HOC1, stronger effect = lower value
[11] = S. cerevisiae deletion strains, locus YKL190W, strain CNB1, stronger effect = lower value
[12] = S. cerevisiae deletion strains, locus YLR039C, strain RIC1, stronger effect = lower value
[13] = S. cerevisiae deletion strains, locus YLR058C, strain SHM2 (second series), stronger effect = lower value
[14] = S. cerevisiae deletion strains, locus YLR085C, strain ARP6, stronger effect = lower value
[15] = S. cerevisiae deletion strains, locus YLR262C, strain YPT6, stronger effect = lower value
[16] = S. cerevisiae deletion strains, locus YML094W, strain GIM5, stronger effect = lower value
[17] = S. cerevisiae deletion strains, locus YMR219W, strain ESC1, stronger effect = lower value
[18] = S. cerevisiae deletion strains, locus YMR263W, strain SAP30, stronger effect = lower value
[19] = S. cerevisiae deletion strains, locus YNL153C, strain GIM3, stronger effect = lower value
[20] = S. cerevisiae deletion strains, locus YNL298W, strain CLA4 (second series), stronger effect = lower value
[21] = S. cerevisiae deletion strains, locus YNL322C, strain KRE1, stronger effect = lower value
[22] = S. cerevisiae deletion strains, locus YNR030W, strain Alg12, stronger effect = lower value
[23] = S. cerevisiae deletion strains, locus YPL055C, strain LGE1, stronger effect = lower value
[24] = S. cerevisiae deletion strains, locus YPL241C, strain CIN2, stronger effect = lower value
[25] = S. cerevisiae deletion strains, locus YPR135W, strain CTF4, stronger effect = lower value
[26] = S. cerevisiae strains, strain wild type, stronger effect = lower value
[27] = S. cerevisiae deletion strains, locus YAL040C, strain CLN3, stronger effect = lower value
[28] = S. cerevisiae deletion strains, locus YER002W, strain NOP16, stronger effect = lower value
[29] = S. cerevisiae deletion strains, locus YNL175C, strain NOP13, stronger effect = lower value
[30] = S. cerevisiae deletion strains, locus YNL197C, strain WHI3, stronger effect = lower value
[31] = S. cerevisiae deletion strains, locus YNL224C, strain SQS1, stronger effect = lower value
[32] = S. cerevisiae deletion strains, locus YOR083W, strain WHI5 (second series), stronger effect = lower value

Measured: normalized growth

CC(C)(C)c1nccc(-c2nn(-c3ccc(F)cc3)ccc2=O)n1
inactive: [1] 0.991 | [2] 0.988 | S. cerevisiae deletion strains, locus YCL061C, strain MRC1, stronger effect = lower value 1.02 | [3] 1.03 | S. cerevisiae deletion strains, locus YDL134C, strain PPH21, stronger effect = lower value 0.994 | [4] 0.9 | [5] 1.01 | [6] 1.01 | [7] 1.02 | [8] 0.985 | S. cerevisiae deletion strains, locus YJL187C, strain SWE1, stronger effect = lower value 1.03 | [9] 1 | [10] 1.03 | [11] 1.01 | [12] 0.99 | [13] 1 | [14] 1.15 | [15] 0.974 | [16] 1 | [17] 1 | [18] 0.995 | [19] 1.02 | [20] 1.03 | [21] 1 | [22] 0.999 | S. cerevisiae deletion strains, locus YOL006C, strain TOP1, stronger effect = lower value 1.09 | [23] 0.949 | [24] 1.04 | [25] 0.869 | [26] 0.99

O=C1Cc2c([nH]c3ccc(Br)cc23)-c2ccccc2N1
inactive: [27] 0.964 | S. cerevisiae deletion strains, locus YCL061C, strain MRC1 (second series), stronger effect = lower value 0.991 | [4] 0.989 | S. cerevisiae deletion strains, locus YDR363W, strain ESC2, stronger effect = lower value 1.03 | [28] 1.01 | [10] 1.06 | [29] 0.984 | [30] 0.988 | [31] 0.998 | [32] 0.976 | [24] 0.985

COc1ccc2[nH]c3c(c2c1)CCNC3
inactive: [27] 0.974 | [28] 1.02 | S. cerevisiae deletion strains, locus YGR229C, strain SMI1, stronger effect = lower value 1.05 | [10] 1.01 | S. cerevisiae deletion strains, locus YNL128W, strain TEP1, stronger effect = lower value 0.996 | [19] 0.983 | [29] 0.985 | [30] 0.983 | [31] 1.01 | [32] 0.996 | [23] 1 | [24] 0.981

Brc1ccc2[nH]c3c(c2c1)CCC3
inactive: S. cerevisiae deletion strains, locus YAR019C, strain CDC15, stronger effect = lower value 0.954 | S. cerevisiae deletion strains, locus YBL105C, strain PKC1, stronger effect = lower value 0.955 | S. cerevisiae deletion strains, locus YBR135W, strain CKS1, stronger effect = lower value 0.934 | S. cerevisiae deletion strains, locus YBR136W, strain MEC1, stronger effect = lower value 0.945 | S. cerevisiae deletion strains, locus YBR160W, strain CDC28, stronger effect = lower value 0.949 | S. cerevisiae deletion strains, locus YDL017W, strain CDC7, stronger effect = lower value 0.962 | S. cerevisiae deletion strains, locus YDL028C, strain MPS1, stronger effect = lower value 0.937 | [3] 0.966 | S. cerevisiae deletion strains, locus YDL108W, strain KIN28, stronger effect = lower value 0.932 | S. cerevisiae deletion strains, locus YDL132W, strain cdc53, stronger effect = lower value 0.962 | S. cerevisiae deletion strains, locus YDR052C, strain DBF4, stronger effect = lower value 0.975 | S. cerevisiae deletion strains, locus YDR054C, strain cdc34, stronger effect = lower value 0.97 | S. cerevisiae deletion strains, locus YDR226W, strain ADK1, stronger effect = lower value 0.96 | S. cerevisiae deletion strains, locus YDR477W, strain SNF1, stronger effect = lower value 0.712 | S. cerevisiae deletion strains, locus YFL009W, strain cdc4, stronger effect = lower value 0.946 | S. cerevisiae deletion strains, locus YFL029C, strain CAK1, stronger effect = lower value 0.942 | S. cerevisiae deletion strains, locus YFR003C, strain YPI1, stronger effect = lower value 0.952 | S. cerevisiae deletion strains, locus YFR028C, strain CDC14, stronger effect = lower value 0.969 | S. cerevisiae deletion strains, locus YGR040W, strain KSS1, stronger effect = lower value 0.716 | S. cerevisiae deletion strains, locus YGR092W, strain DBF2, stronger effect = lower value 0.621 | S. cerevisiae deletion strains, locus YHR205W, strain SCH9, stronger effect = lower value 0.666 | S. cerevisiae deletion strains, locus YIL147C, strain SLN1, stronger effect = lower value 0.947 | S. cerevisiae deletion strains, locus YJL128C, strain PBS2, stronger effect = lower value 0.915 | S. cerevisiae deletion strains, locus YJL157C, strain FAR1, stronger effect = lower value 0.74 | S. cerevisiae deletion strains, locus YJR016C, strain ILV3, stronger effect = lower value 0.946 | S. cerevisiae deletion strains, locus YJR066W, strain TOR1 (second series), stronger effect = lower value 0.67 | S. cerevisiae deletion strains, locus YJR066W, strain TOR1, stronger effect = lower value 0.541 | S. cerevisiae deletion strains, locus YKL101W, strain HSL1, stronger effect = lower value 0.747 | S. cerevisiae deletion strains, locus YKL193C, strain SDS22, stronger effect = lower value 0.937 | S. cerevisiae deletion strains, locus YKL203C, strain TOR2, stronger effect = lower value 0.762 | S. cerevisiae deletion strains, locus YLR133W, strain CKI1, stronger effect = lower value 0.805 | S. cerevisiae deletion strains, locus YLR403W, strain SFP1, stronger effect = lower value 0.757 | S. cerevisiae deletion strains, locus YMR001C, strain CDC5, stronger effect = lower value 0.94 | S. cerevisiae deletion strains, locus YMR205C, strain PFK2 (second series), stronger effect = lower value 0.784 | S. cerevisiae deletion strains, locus YMR277W, strain FCP1, stronger effect = lower value 0.948 | S. cerevisiae deletion strains, locus YNL006W, strain LST8, stronger effect = lower value 0.938 | S. cerevisiae deletion strains, locus YNL020C, strain ARK1, stronger effect = lower value 0.795 | S. cerevisiae deletion strains, locus YNL161W, strain CBK1, stronger effect = lower value 0.942 | S. cerevisiae deletion strains, locus YNL207W, strain RIO2, stronger effect = lower value 0.926 | S. cerevisiae deletion strains, locus YNL222W, strain SSU72, stronger effect = lower value 0.936 | S. cerevisiae deletion strains, locus YNL307C, strain MCK1 (second series), stronger effect = lower value 0.695 | S. cerevisiae deletion strains, locus YOL078W, strain AVO1, stronger effect = lower value 0.942 | S. cerevisiae deletion strains, locus YOR061W, strain CKA2, stronger effect = lower value 0.76 | S. cerevisiae deletion strains, locus YOR119C, strain RIO1, stronger effect = lower value 0.729 | S. cerevisiae deletion strains, locus YOR329C, strain SCD5, stronger effect = lower value 0.948 | S. cerevisiae deletion strains, locus YPL209C, strain IPL1, stronger effect = lower value 0.938 | S. cerevisiae deletion strains, locus YPR025C, strain CCL1, stronger effect = lower value 0.94 | S. cerevisiae deletion strains, locus YPR106W, strain ISR1, stronger effect = lower value 0.94 | S. cerevisiae deletion strains, locus YPR111W, strain DBF20, stronger effect = lower value 0.945 | S. cerevisiae deletion strains, strain NNK1, stronger effect = lower value 0.926 | S. cerevisiae deletion strains, strain TSCII, stronger effect = lower value 0.931
active: S. cerevisiae deletion strains, locus YDL214C, strain PRR2, stronger effect = lower value 0.69 | S. cerevisiae deletion strains, locus YER123W, strain YCK3, stronger effect = lower value 0.609 | S. cerevisiae deletion strains, locus YER133W, strain GLC7, stronger effect = lower value 0.668 | S. cerevisiae deletion strains, locus YFR019W, strain FAB1, stronger effect = lower value 0.759 | S. cerevisiae deletion strains, locus YGR052W, strain FMP48, stronger effect = lower value 0.595 | [7] 0.344 | S. cerevisiae deletion strains, locus YHR079C, strain IRE1, stronger effect = lower value 0.151 | S. cerevisiae deletion strains, locus YHR082C, strain KSP1, stronger effect = lower value 0.587 | S. cerevisiae deletion strains, locus YJL095W, strain BCK1, stronger effect = lower value 0.467 | S. cerevisiae deletion strains, locus YKL048C, strain ELM1, stronger effect = lower value 0.769 | S. cerevisiae deletion strains, locus YKL067W, strain YNK1, stronger effect = lower value 0.723 | S. cerevisiae deletion strains, locus YLR113W, strain HOG1, stronger effect = lower value 0.44 | S. cerevisiae deletion strains, locus YML070W, strain DAK1, stronger effect = lower value 0.651 | S. cerevisiae deletion strains, locus YNL183C, strain NPR1, stronger effect = lower value 0.519 | S. cerevisiae deletion strains, locus YOL136C, strain PFK27, stronger effect = lower value 0.625 | S. cerevisiae deletion strains, locus YOR231W, strain MKK1, stronger effect = lower value 0.56 | S. cerevisiae deletion strains, locus YPL031C, strain PHO85, stronger effect = lower value 0.647 | S. cerevisiae deletion strains, locus YPL153C, strain RAD53, stronger effect = lower value 0.653 | S. cerevisiae deletion strains, locus YPL204W, strain HRR25, stronger effect = lower value 0.642 | S. cerevisiae deletion strains, locus YPL256C, strain CLN2, stronger effect = lower value 0.472

Cc1ccc2[nH]c3c(c2c1)CCCC3
inactive: [4] 0.911 | [11] 0.989 | [21] 0.949
active: [1] 0.853 | [2] 0.544 | [3] 0.778 | [5] 0.738 | [6] 0.781 | [7] 0.377 | [8] 0.762 | [9] 0.869 | [10] 0.636 | [12] 0.259 | [13] 0.867 | [14] 0.696 | [15] 0.224 | [16] 0.664 | [17] 0.828 | [18] 0.867 | [19] 0.807 | [20] 0.578 | [22] 0.669 | [23] 0.822 | [24] 0.722 | [25] 0.477 | [26] 0.904
